# Screens (PubChem)
# IL-1B inflam inh: blocks inflammasome-driven IL-1 beta release. THP-1 LPS/ATP IL-1B secretion, AlphaLISA, 16 h; stronger effect = lower value. activity change, % at 57.5 µM. actives 4.7% (n = 360,000); in the data active = activity change below about -50%; inconclusive = mostly about -30% to -49%; note: % is set by controls: 0 for no effect and ±100 for the full control effect
#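 THP-1 cells pretreated 1 hr with compounds (up to 57.5 uM final), then stimulated with LPS (250 ng/mL final) plus ATP (1.25 mM final); secreted IL-1B measured by AlphaLISA after 16 hr, decreased signal indicating inhibition.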
# PINK1 expr mod: modulators of PINK1 expression | PINK1 immunofluorescence, high-content cytometry, 24 h | AID 624263 | actives 0.2% (n = 410,000) | Potency, µM (series often up to 76.6 µM), without a hit: at the top dose activation (PINK1 increase), actives largely listed as activators; active = well fitted activation curve with a large enough effect; inconclusive = small, poorly fitted or top-dose-only effect; cell line not stated here; note: potency is the fitted concentration of half-maximal effect; % of control where 0% means no effect; nearly all actives have a fitted effect of over 65% in size
#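 Compound titrations (5 concentrations, 24 h) on a stable cell line; DMSO and CCCP controls. Endpoint: fixed-cell PINK1 immunofluorescence with mitochondrial, cell and nuclear markers, scanned by microplate cytometer.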
# ATXN2 expr inh: inhibitors of ATXN2 expression; Potency, µM (titrated, usually from 57 µM), inactives show at the highest dose activity change, negative = inhibition, actives largely listed as inhibitors; HEK-293 ATXN2-luciferase reporter, luminescence, 24 h; AID 1745845; actives 0.72% (n = 360,000); note: potency is the fitted concentration of half-maximal effect; % is set by controls: 0 for no effect and ±100 for the full control effect; nearly all actives have a fitted effect of over 55% in size
#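 qHTS (up to 57 uM final) was run with 24 h compound exposure of reporter cells at 37 °C. Each well was multiplexed: SteadyGlo luminescence measured ATXN2-luciferase expression after a fluorogenic Gly-Phe-AFC viability readout (25 uM final).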
# SW480 rerep: inducers of DNA re-replication in SW480 colon cancer cells | SW480 DNA re-replication, Hoechst DNA content imaging, 48 h | Potency, µM (series often up to 46.1 µM), for the others: top-dose re-replication activation, hits mostly activators | AID 624297 | actives 1.8% (n = 340,000); note: potency is the fitted concentration of half-maximal effect; % of control where 0% means no effect; nearly all actives have a fitted effect of over 55% in size
#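 Image-based read-out: total Hoechst fluorescence of nuclei (405 nm excitation, 500-530 nm emission), with hits raising the fraction of high-intensity nuclei. SW480 colon cells incubated 48 hr with compounds at 37 C.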
# S2 tox: reduces viability in counter-screen for ATXN expression inhibitors; S2 cells (HEK-293 line with an ATXN2-luciferase reporter) viability, CellTiter-Fluor protease fluorescence, 24 h; Potency, µM (series often up to 56.7 µM), usual class: cytotoxic; actives 0.49% (n = 400,000); AID 651635; note: potency is the fitted concentration of half-maximal effect; nearly all actives have a fitted effect of over 40% in size
# MCF10A rereplic: induces DNA re-replication in MCF 10a normal breast cells. MCF 10A DNA re-replication, Hoechst nuclear intensity, 48 h. Potency, µM (top dose mostly 46.1 µM), without a hit: at the top dose activity, positive = re-replication, usual class: activators. actives 2.9% (n = 350,000). AID 624296; note: potency is the fitted concentration of half-maximal effect; % of control where 0% means no effect; nearly all actives have a fitted effect of over 50% in size
# * = called active by the depositor; i = inactive; u = inconclusive; x = no result given; ! = not active in a repeat; [ ] = remark or other dose. Hits are enriched below; roughly 7.1% of the tested compounds scored in any of these assays. Unless noted, calls come from the whole dose curve; as a rule, active = well fitted curve in the direction sought with a large enough effect; inconclusive = small, poorly fitted or top-dose-only effect, or another doubt; inactive = no such curve, though single readings can be large; an effect the other way counts as inactive or inconclusive.
SMILES,IL-1B inflam inh,PINK1 expr mod,ATXN2 expr inh,SW480 rerep,S2 tox,MCF10A rereplic
COc1ccc(C(=O)/C=C/c2ccc(O)cc2)c2c1CC(O)C(C)(C)O2 (centres undefined),-93*,-1%,u,14%,i,97%
O=C(NCCc1nc(-c2ccccc2)cs1)c1ccc(Br)cc1,-77*,-3%,-25%,6%,i,u
O=C(CCl)Nc1cccc2ncccc12,-99*,17%,-37%,u,x,u
O=C(Nc1cccc(C(F)(F)F)c1)c1sc(Cl)nc1C(F)(F)F,-103*,3%,-37%,-5%,u,21µM*
Cc1ccc(N2CC(O)(c3cccs3)[N+]3=C2CCCC3)cc1 (centres undefined),-2,3%,-19%,0%,i,-4%
CC1=C(C(=O)Nc2ccc(Cl)cc2)C(C(C)C)n2nc(SCc3ccc(Cl)cc3)nc2N1 (centres undefined),x,-1%,0%,x,i,x
CCOc1ccc(OCC(=O)NCCS(=O)(=O)N2CCN(c3ccccc3F)CC2)cc1,x,-1%,x,x,x,x
C=Cc1ccc(Cn2c(C(=O)O)c(CNCc3cc(OC)ccc3OC)c3ccc(C)cc32)cc1,x,2%,10%,x,u,x
Cc1oc(-c2ccc(Cl)cc2)nc1CN1CCCC(C(=O)NCc2ccc(Cl)cc2)C1 (centres undefined),x,1%,1%,x,i,x
Cc1cc(C)c(C(=O)/C=C/c2cccc3ccccc23)c(=O)[nH]1,-85*,6%,u,23µM*,u,16µM*
Cc1ccc(CNC(=O)Cc2c(C)c3c(cc(C)c4c(C)coc43)oc2=O)cc1,x,0%,x,x,x,x
CCC(=O)OCC(=O)[C@@]1(OC(=O)CC)[C@H](C)C[C@H]2[C@@H]3CCC4=CC(=O)C=C[C@]4(C)[C@@]3(F)[C@@H](O)C[C@@]21C,x,x,x,x,i,x
Cc1ccc(Nc2cc(C(=O)NC3CCCC3)c3ccccc3n2)cc1C,x,1%,-1%,x,i,x
COc1ccc([C@H]2CC(=O)C=C(c3cc(F)ccc3OC)C2)cc1,-3,4%,-16%,u,u,21µM*
CN(C)c1ccc(C(=O)N2CCCC(Cn3cc(C(=O)N4CCCC4)nn3)C2)cc1 (centres undefined),x,0%,x,x,i,x
COc1cccc(-c2csc(N3CCN(CC(=O)NNC(=O)c4ccc(Br)cc4)CC3)n2)c1,-24,-4%[38.3 µM],-7%,15µM*,i,-4%
N#Cc1ccccc1S(=O)(=O)N1CCN(C(=O)c2cn(-c3ccccc3)nc2-c2cccnc2)CC1,-26,0%,-2%,-24%,i,4%
CC1CCN(C(=O)C2CCN(S(=O)(=O)c3cc(Cl)ccc3Cl)CC2)CC1,-66*,5%,-3%,8%,i,-6%
Cc1ccccc1CSCCNC(=S)Nc1ccccc1,-158*,2%,-13%,-5%,i,-3%
COc1ccc(NC(=O)c2ccc(NC(=O)c3ccco3)cc2)c(OC)c1,-50*,4%,-18%,-17%,i,-1%
Nc1nc(-c2cc(O)ccc2[N+](=O)[O-])cc(-c2ccccc2)c1[N+](=O)[O-],2,u,-32%,23µM*,i,1.8µM*
COc1ccc(NC(=O)c2ccco2)cc1NC(=O)COc1ccccc1Cl,x,10%,x,x,x,x
COc1ccc(CNC(=O)COc2ccc(F)cc2)cc1,25,-1%,2%,-7%,i,-3%
Cc1c(CNCc2ccc(OC(C)C)cc2)c(C(=O)O)c(C)n1Cc1ccc(Cl)cc1,x,4%,2%,x,i,x
COc1ccc(-c2n[nH]c3c2C(c2ccc(Cl)cc2Cl)NC3=O)cc1 (centres undefined),x,1%,-28%,x,u,x
SMILES,IL-1B inflam inh,PINK1 expr mod,ATXN2 expr inh,SW480 rerep,S2 tox,MCF10A rereplic
O=C(c1ccco1)n1nc(-c2ccc(Cl)cc2)nc1NCc1ccc(F)cc1,x,-1%,6%,x,i,x
N/C(Cc1ccc([N+](=O)[O-])cc1)=N\OC(=O)Cc1ccccc1,16,1%,x,1%,i,-6%
CC(=O)Oc1cccc(N2C(=O)c3cccc4c([N+](=O)[O-])ccc(c34)C2=O)c1,-95*,u,x,u,u,21µM*
C/C(=N/NC(=O)Cc1cccn1C)c1ccccc1,-17,-2%[38.3 µM],3%,-5%,i,1%
O=C(Nc1nc(-c2ccc(F)c(F)c2)cs1)c1cnccn1,1,1%,5%,1%,i,6%
COCC(=O)OC1CCn2c1nc1c2C(=O)C(C)=C(NC(C)=O)C1=O (centres undefined),-1,0%,10µM*,1.5µM*,x,9.2µM*
CCOC(=O)C1CCN(C(=O)c2ccc3c(=O)n4nc(Nc5ccccc5OC)sc4nc3c2)CC1,-52*,1%,x,x,i,x
COc1ccc(OC(=O)N(CC(=O)O)Cc2ccc(OCCc3nc(-c4ccccc4)oc3C)cc2)cc1,x,x,0%,x,i,x
COc1ccc(N2C3=C(CC4=C2CCCC4=O)C(=O)CCC3)cc1,-94*,0%,-18%,5%,i,2%
CCOc1ccccc1NC(=O)Cn1c(=O)ccc2cc(S(=O)(=O)N3CCCC3)ccc21,x,-1%,1%,x,i,x
O=C(COC(=O)c1ccc(Br)o1)Nc1ccc(N2CCOCC2)cc1,-23,1%,9%,-7%,i,9%
O=C(Nc1ccccc1Br)c1ccccc1-c1ccccc1,13,17%,-19%,16µM*,u,13µM*
O=[N+]([O-])c1cccc(N=Nc2ccc(O)cc2O)c1,-68*,u,u,13µM*,u,u
Cc1cc(C)nc(NC(=O)c2ccc(COc3ccccc3Cl)cc2)c1,-62*,4%,u,13%,i,3.7µM*
Cc1ccc(S(=O)(=O)N2CCCCC2)cc1NC(=O)Cn1ncc(Cl)c(Cl)c1=O,-102*,-1%,u,u,u,u
CCCN(CC(=O)Nc1ccccc1C)C(=O)COc1c(C)cccc1C,-13,0%,4%,3%,u,-3%
O=C(c1ccccc1)N1N=C(c2ccccc2)CC1(O)C(F)(F)F (centres undefined),1,2%,x,-14%,x,12%
Oc1cccc(Nc2nc(N3CCOCC3)nc(N3CCOCC3)n2)c1,-22,-1%,-14%,u,u,23µM*
C=Cc1ccc(Cn2c(C(=O)O)c(CNCCc3ccccc3)c3ccc(C)cc32)cc1,x,u,u,x,22µM*,x
